Measured values published in PubChem BioAssay.
Activity calls are given as the source filed them.

Tests used:
[1] = tested on: PRMT1 (protein arginine N-methyltransferase 1); assay: PRMT1 binders on small-molecule microarrays, primary screen, biochemical, small-molecule microarray, 635 nm fluorescence (AID 1088); conditions: small-molecule microarray binding, higher = more signal;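 also: binding of Prmt1 protein to compounds spotted on small-molecule microarray slides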
[2] = yeast growth modulation, basal conditions, primary screen, YJM789 clinical isolate, OD600, 24 h (AID 1089);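 also: growth of clinical yeast isolate S. cerevisiae YJM 789 seeded 1000 cells per well; test concentration not given here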; conditions: S. cerevisiae YJM789 growth, higher = more signal, called active from +8 up or from −8 down
[3] = fission yeast growth modulation, primary screen, strain 972, OD600, 24 h, no modulator (AID 1090);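 also: basal condition with compound alone and no growth modifier present; test concentration not given here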; conditions: S. pombe 972 growth, higher = more signal, called active from +8 up or from −8 down
[4] = S. cerevisiae growth modulation with rapamycin, primary screen, strain BY4716, OD600, 96 h (AID 1091); conditions: higher = more signal, called active from +8 up or from −8 down; also: test concentration not given here
[5] = target: Torsin-1A-interacting protein 2 (Homo sapiens) (UniProt Q8NFQ8); assay: LULL1 binders on small-molecule microarray, primary screen, cell lysate, human LULL1 lysate, 635/667 nm fluorescence (AID 1092); conditions: hLULL1 lysate binding, 635 nm fluorescence, higher = more signal;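 also: probe is lysate of COS7 cells overexpressing human LULL1; score merges per-feature 667 nm fluorescence with signal-to-noise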
[6] = E. coli growth modulation, two-sided OD650, primary screen, E. coli filamentation project, strain DRC41, 24 h (AID 1093); conditions: OD650, 24 h, higher = more signal, called active from +8 up or from −8 down;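 also: MC1000 strain lacking acrAB efflux and sulA so SOS filamentation is blocked; test concentration not given here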
[7] = small-molecule microarray binders of probe aLefty2, primary screen, biochemical, biotinylated probe, 635/667 nm fluorescence (AID 1094); conditions: higher = more signal;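 also: score merges spot fluorescence near 667 nm with spot signal-to-noise ratio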
[8] = tested on: Noggin (protein binding on small-molecule microarray); assay: Noggin binders on small-molecule microarray, primary screen, biochemical, 635/667 nm fluorescence (AID 1095); conditions: 635 nm fluorescence, higher = more signal;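 also: score merges 667 nm feature fluorescence with signal to noise over triplicate slides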
[9] = target: Neurogenic locus notch homolog protein 3 (Homo sapiens) (UniProt Q9UM47); assay: NOTCH3 binders on small-molecule microarray, primary screen, biochemical, 635/667 nm fluorescence (AID 1096); conditions: NOTCH3 binding, 635 nm fluorescence, higher = more signal
[10] = small-molecule microarray binders of probe aEGFR, primary screen, biochemical, biotinylated probe, 635/667 nm fluorescence (AID 1097); conditions: higher = more signal;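 also: probe is a biotinylated anti-EGFR antibody binding compounds printed on slides; score combines fluorescence near 667 nm and signal to noise of each spot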
[11] = tested on: Plasmodium falciparum Sir2 (PF13_0152, Sir2A); assay: pfSir2 binders on small-molecule microarrays, primary screen, biochemical, small-molecule microarray, 635 nm fluorescence (AID 1098); conditions: small-molecule microarray binding, fluorescence 635 nm; higher = more signal;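 also: score merges spot fluorescence intensity with its signal-to-noise ratio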
[12] = small-molecule microarray binders of probe aDKK1, primary screen, biochemical, biotinylated probe, 635/667 nm fluorescence (AID 1099); conditions: higher = more signal;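 also: score merges 667nm spot fluorescence with signal to noise across triplicate slides; reference of the scale not given here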
[13] = small-molecule microarray binders of probe aCHRDL2, primary screen, biochemical, biotinylated probe, 635/667 nm fluorescence (AID 1100); conditions: higher = more signal
[14] = splicing luciferase reporter signal modulators, primary screen, spliceosome inhibition project, cell-based, HEK293, splice +/- reporter (AID 1101); conditions: luminescence, 24 h, higher = more signal, called active from +8 up or from −8 down;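 also: HEK293 cells carrying a splicing-competent luciferase reporter gene; test concentration not given here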
[15] = target: Fibroblast growth factor 10 (Homo sapiens) (UniProt O15520); assay: FGF10 binders on small-molecule microarrays, primary screen, biochemical, small-molecule microarray, 635 nm fluorescence (AID 1102); conditions: FGF10 binding, fluorescence 635 nm, higher = more signal
[16] = tested on: glycogen synthase kinase-3 (GSK3A per assay name; protocol says GSK3B); assay: GSK3 binders on small-molecule microarrays, primary screen, biochemical, small-molecule microarray, 635 nm fluorescence, GSK3A (AID 1103); conditions: small-molecule microarray binding, fluorescence 635 nm; higher = more signal; also: the record names both GSK3A and GSK3B
[17] = target: Epidermal growth factor receptor (Homo sapiens) (UniProt P00533); assay: EGFR binders on small-molecule microarrays, primary screen, biochemical, small-molecule microarray, 635 nm fluorescence (AID 1104); conditions: EGFR binding, higher = more signal;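 also: score merges 667 nm emission intensity with spot signal to noise over triplicate slides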
[18] = target: Follistatin-related protein 3 (Homo sapiens) (UniProt O95633); assay: FSTL3 binders on small-molecule microarrays, primary screen, biochemical, small-molecule microarray, 635 nm fluorescence (AID 1105); conditions: FSTL3 binding, higher = more signal;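 also: score merges emission near 667 nm and signal to noise per printed spot across three slides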
[19] = target: Dickkopf-related protein 1 (Homo sapiens) (UniProt O94907); assay: DKK1 binders on small-molecule microarrays, primary screen, biochemical, small-molecule microarray, 635 nm fluorescence scan (AID 1106); conditions: DKK1 binding, higher = more signal;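 also: score merges emission near 667 nm with signal to noise over three replicate slides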
[20] = tested on: Inhibin beta A chain (activin A); assay: INHBA (activin A) binders on microarrays, primary screen, biochemical, small-molecule microarray, 635 nm fluorescence scan (AID 1107); conditions: small-molecule microarray binding, higher = more signal;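 also: mouse activin A protein probed at 4.33 µg/mL on printed slides; score merges bound-protein fluorescence near 667 nm with spot signal-to-noise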

Sequence of Epidermal growth factor receptor (Homo sapiens) (P00533 whole entry, looked up): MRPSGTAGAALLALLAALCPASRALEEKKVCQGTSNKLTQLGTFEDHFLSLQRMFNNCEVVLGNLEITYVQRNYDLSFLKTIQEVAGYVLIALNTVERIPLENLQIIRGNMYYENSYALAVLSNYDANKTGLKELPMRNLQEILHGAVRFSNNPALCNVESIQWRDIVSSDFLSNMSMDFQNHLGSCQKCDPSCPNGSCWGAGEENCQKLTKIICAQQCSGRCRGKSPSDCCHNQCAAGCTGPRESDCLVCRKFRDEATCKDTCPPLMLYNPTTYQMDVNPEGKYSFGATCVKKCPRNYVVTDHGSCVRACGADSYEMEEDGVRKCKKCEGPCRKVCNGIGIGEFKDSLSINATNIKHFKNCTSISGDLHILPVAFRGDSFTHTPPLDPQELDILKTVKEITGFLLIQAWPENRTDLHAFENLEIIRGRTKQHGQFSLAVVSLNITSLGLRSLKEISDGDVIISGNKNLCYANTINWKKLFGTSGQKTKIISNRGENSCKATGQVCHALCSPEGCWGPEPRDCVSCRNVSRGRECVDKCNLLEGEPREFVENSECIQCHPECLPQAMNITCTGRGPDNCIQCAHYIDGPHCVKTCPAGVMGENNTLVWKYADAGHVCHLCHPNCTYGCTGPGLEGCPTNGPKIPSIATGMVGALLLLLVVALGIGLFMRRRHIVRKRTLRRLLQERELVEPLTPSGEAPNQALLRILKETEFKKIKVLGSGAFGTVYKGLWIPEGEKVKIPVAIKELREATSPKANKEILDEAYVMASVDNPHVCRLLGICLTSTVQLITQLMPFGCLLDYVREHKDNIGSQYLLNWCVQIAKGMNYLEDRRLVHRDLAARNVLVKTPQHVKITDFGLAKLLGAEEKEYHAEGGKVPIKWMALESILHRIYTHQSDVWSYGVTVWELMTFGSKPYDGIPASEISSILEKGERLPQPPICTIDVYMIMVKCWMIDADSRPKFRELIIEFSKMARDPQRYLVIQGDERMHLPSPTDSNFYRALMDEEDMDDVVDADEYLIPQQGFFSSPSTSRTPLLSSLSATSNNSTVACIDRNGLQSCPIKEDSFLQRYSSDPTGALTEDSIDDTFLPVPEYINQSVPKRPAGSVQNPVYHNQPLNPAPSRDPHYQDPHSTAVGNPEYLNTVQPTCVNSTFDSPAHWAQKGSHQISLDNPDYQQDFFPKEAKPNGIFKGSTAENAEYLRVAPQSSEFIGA
Sequence of Dickkopf-related protein 1 (Homo sapiens) (O94907 whole entry, looked up): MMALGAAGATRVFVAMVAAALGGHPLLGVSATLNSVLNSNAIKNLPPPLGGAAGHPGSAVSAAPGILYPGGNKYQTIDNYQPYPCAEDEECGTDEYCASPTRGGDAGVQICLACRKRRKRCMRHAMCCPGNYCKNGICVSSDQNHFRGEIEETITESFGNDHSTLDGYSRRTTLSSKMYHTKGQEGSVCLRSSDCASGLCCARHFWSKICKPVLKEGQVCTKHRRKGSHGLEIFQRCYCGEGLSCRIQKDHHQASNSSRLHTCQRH
Sequence of Neurogenic locus notch homolog protein 3 (Homo sapiens) (Q9UM47 whole entry, looked up): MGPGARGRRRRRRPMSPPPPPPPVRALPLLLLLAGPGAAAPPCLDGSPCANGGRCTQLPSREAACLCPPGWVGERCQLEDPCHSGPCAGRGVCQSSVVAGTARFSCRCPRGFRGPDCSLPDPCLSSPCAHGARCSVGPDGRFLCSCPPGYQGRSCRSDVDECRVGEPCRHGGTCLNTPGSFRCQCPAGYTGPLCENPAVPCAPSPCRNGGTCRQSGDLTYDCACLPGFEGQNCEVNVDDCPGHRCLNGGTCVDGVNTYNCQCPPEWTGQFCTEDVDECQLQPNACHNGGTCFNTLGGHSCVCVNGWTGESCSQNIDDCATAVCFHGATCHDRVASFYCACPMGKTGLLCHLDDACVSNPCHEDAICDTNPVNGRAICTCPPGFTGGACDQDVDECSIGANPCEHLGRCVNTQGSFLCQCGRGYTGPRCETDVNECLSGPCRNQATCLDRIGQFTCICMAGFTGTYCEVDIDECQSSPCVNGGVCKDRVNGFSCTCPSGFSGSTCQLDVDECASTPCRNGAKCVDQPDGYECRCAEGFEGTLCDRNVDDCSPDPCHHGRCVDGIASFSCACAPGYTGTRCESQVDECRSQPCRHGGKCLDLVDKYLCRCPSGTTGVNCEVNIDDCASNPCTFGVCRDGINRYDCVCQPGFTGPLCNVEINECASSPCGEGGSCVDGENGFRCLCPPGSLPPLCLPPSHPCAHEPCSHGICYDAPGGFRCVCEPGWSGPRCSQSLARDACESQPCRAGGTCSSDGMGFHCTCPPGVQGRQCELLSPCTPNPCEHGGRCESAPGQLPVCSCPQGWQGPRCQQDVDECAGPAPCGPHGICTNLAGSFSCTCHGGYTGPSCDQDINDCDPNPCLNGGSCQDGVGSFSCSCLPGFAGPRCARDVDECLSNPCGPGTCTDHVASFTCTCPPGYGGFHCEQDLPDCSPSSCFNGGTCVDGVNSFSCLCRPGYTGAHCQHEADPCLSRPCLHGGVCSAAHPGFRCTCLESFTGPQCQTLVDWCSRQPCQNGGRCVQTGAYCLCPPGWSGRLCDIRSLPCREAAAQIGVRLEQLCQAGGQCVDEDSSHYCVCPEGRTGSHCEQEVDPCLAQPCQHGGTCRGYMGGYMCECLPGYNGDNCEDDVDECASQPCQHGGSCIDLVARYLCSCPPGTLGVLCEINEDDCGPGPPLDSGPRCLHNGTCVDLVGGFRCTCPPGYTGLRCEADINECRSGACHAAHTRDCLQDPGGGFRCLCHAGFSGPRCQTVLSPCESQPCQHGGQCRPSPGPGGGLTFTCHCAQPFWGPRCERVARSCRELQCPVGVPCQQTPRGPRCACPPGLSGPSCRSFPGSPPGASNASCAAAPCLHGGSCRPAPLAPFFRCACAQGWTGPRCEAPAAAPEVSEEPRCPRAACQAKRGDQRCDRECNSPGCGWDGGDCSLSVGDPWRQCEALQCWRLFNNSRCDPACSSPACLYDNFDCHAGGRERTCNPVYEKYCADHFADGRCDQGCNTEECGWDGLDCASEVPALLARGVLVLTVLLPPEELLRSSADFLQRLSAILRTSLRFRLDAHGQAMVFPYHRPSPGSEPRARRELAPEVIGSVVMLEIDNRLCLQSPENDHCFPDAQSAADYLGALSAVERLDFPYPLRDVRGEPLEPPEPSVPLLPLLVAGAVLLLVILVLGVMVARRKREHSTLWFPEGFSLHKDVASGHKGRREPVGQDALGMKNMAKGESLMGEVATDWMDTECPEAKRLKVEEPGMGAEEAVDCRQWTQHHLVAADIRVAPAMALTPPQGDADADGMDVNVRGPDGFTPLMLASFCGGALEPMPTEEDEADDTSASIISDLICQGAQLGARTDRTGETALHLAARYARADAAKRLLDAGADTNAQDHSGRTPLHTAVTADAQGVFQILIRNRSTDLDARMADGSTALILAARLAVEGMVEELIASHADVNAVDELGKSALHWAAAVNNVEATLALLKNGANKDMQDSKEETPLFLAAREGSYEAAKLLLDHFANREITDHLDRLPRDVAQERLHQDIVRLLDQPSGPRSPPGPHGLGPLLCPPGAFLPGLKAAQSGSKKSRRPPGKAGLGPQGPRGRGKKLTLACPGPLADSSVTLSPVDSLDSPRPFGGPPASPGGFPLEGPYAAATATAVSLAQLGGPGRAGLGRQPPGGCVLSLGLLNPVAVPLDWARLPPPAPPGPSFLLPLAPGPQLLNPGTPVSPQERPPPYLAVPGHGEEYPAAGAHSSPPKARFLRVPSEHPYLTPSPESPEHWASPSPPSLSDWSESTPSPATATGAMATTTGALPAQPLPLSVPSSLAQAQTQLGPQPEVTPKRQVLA
Sequence of Follistatin-related protein 3 (Homo sapiens) (O95633 whole entry, looked up): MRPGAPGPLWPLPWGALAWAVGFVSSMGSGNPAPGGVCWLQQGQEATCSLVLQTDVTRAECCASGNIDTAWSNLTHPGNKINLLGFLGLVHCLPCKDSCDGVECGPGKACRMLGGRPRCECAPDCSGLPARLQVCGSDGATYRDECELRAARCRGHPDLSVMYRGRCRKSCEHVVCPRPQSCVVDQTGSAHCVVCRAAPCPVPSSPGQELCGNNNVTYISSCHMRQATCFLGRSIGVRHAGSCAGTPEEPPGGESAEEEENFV
Sequence of Fibroblast growth factor 10 (Homo sapiens) (O15520 whole entry, looked up): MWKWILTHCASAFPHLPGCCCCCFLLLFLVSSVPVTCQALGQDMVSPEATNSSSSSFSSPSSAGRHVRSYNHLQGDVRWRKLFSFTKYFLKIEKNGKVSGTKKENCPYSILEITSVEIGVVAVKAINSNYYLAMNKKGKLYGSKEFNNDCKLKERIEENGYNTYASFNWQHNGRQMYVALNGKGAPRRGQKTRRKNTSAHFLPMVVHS
Sequence of Torsin-1A-interacting protein 2 (Homo sapiens) (Q8NFQ8 whole entry, looked up): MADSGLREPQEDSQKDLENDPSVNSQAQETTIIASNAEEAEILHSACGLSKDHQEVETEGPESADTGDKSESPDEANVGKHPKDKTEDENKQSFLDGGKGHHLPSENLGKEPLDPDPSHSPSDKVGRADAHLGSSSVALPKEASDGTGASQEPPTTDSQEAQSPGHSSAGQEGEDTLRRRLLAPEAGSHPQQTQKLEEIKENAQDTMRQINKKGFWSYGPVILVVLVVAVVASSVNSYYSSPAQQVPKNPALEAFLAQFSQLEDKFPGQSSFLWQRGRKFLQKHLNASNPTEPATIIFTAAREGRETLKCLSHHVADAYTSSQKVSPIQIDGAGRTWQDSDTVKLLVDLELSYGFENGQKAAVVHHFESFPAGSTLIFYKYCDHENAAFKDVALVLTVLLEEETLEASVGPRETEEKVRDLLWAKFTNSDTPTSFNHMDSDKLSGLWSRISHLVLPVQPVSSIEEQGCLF

| SMILES | composite z-score [1] | z-score [2] | z-score [3] | z-score [4] | composite z-score [5] | z-score [6] | composite z-score [7] | composite z-score [8] | composite z-score [9] | composite z-score [10] | composite z-score [11] | composite z-score [12] | composite z-score [13] | z-score [14] | composite z-score [15] | composite z-score [16] | composite z-score [17] | composite z-score [18] | composite z-score [19] | composite z-score [20] |
| --- | --- | --- | --- | --- | --- | --- | --- | --- | --- | --- | --- | --- | --- | --- | --- | --- | --- | --- | --- | --- |
| CCOC(=O)C[C@H]1[C@H](OC(=O)c2ccccc2-c2ccccc2)[C@@H](NC(=O)c2ccc3ccccc3n2)c2cc(OCCCO)ccc2N1C(=O)Cc1ccc(OC)cc1 | 0.115 | 0.59 (inactive) | -0.167 (inactive) | -0.0843 (inactive) | 0.346 | -0.776 (inactive) | -0.111 | 0.287 | 0.384 | -0.12 | -0.235 | 0.0006 | -0.302 | -0.378 (inactive) | 0.463 | 0.0131 | 0.238 | 0.176 | 0.0349 | 0.711 |
| [N-]=[N+]=Nc1ccccc1[C@@H]1OC(c2ccc(OCCCO)cc2)=N[C@]1(Cc1ccccc1)C(=O)N1CCCCC1 | 1.53 | -0.286 (inactive) | -0.487 (inactive) | 1.49 (inactive) | 3.27 | 0.27 (inactive) | 0.0277 | 0.847 | 1.04 | 0.001 | 1.16 | 0.374 | 0.711 | 0.745 (inactive) | 1.43 | 0.769 | 0.332 | 1.07 | -0.0165 | 0.441 |
| COc1ccc([Si](C)(C)[C@@H]2[C@@H](CCO)O[C@]3(C(=O)N(Cc4ccccc4)c4ccc(N5C(=O)c6cccc7cccc5c67)cc43)[C@H]2C)cc1 | 0.473 | 0.849 (inactive) | 1.97 (inactive) | 37.1 (active) | 0.984 | 0.89 (inactive) | -0.186 | -0.129 | -0.0162 | -0.177 | 1.42 | 0.0194 | 0.42 | -0.884 (inactive) | -0.231 | -0.642 | -0.0299 | -0.448 | -0.0876 | -0.344 |
| CCOC(=O)C1=CC[C@@H](c2ccccc2)N(S(=O)(=O)c2ccc(C)cc2)[C@H]1c1ccccc1 | 0.0074 | 0.181 (inactive) | 1.88 (inactive) | 3.8 (inactive) | 1.74 | -0.794 (inactive) | 0.02 | 0.156 | 0.505 | 0.0515 | 0.264 | 0.769 | 0.54 | -0.387 (inactive) | 0.356 | 0.738 | -0.404 | 0.397 | -0.187 | 0.903 |
| CO[C@H]1O[C@H](CO)[C@@H](OC(=O)Nc2ccc(Br)cc2)[C@@H]2OC(=O)[C@@H](Cc3ccccc3)C/C=C/C[C@H](Cc3ccccc3)C(=O)O[C@@H]12 | 1.44 | 1.1 (inactive) | -0.295 (inactive) | 3.58 (inactive) | 2.01 | 1.03 (inactive) | 0.0378 | 0.202 | 0.464 | -0.0668 | 0.939 | -0.139 | 0.265 | -0.913 (inactive) | 0.767 | 0.602 | -0.265 | -0.0749 | -0.0375 | 0.517 |
| CCCC=C(CCC)[C@@H](NC(=O)c1cccs1)c1ccc(C(=O)OC)cc1 | -1.88 | -0.0214 (inactive) | 0.598 (inactive) | -0.0964 (inactive) | 0.905 | -0.0658 (inactive) | 1.18 | 0.542 | 0.587 | 0.925 | 0.366 | 1.96 | 0.824 | -0.571 (inactive) | 1.31 | 0.625 | 0.782 | 0.89 | 0.473 | -0.032 |
| CC#CCO[Si](C#Cc1ccccc1)(C(C)C)C(C)C | -0.877 | -1.72 (inactive) | -19.5 (active) | -1.86 (inactive) | -0.669 | -0.304 (inactive) | -0.135 | 0.709 | 0.231 | -0.203 | -0.849 | -0.105 | 0.194 | 1.07 (inactive) | 0.754 | -0.872 | 0.457 | -0.719 | -0.999 | 1.14 |
| COc1ccc([Si](C)(C)[C@@H]2[C@@H](CC(=O)N(CCO)Cc3ccccc3)O[C@]3(C(=O)N(Cc4cccc(N5CCCCC5=O)c4)c4ccccc43)[C@H]2C)cc1 | 1.42 | 1.42 (inactive) | -0.0344 (inactive) | 3.5 (inactive) | 2.38 | 1.02 (inactive) | 0.232 | 1.45 | 0.948 | -0.151 | 1.16 | -0.0247 | 0.505 | -0.166 (inactive) | 0.883 | 0.1 | 0.242 | 0.84 | 0.419 | 0.493 |
| CN(C)C(=O)[C@]1(Cc2ccccc2CN=[N+]=[N-])N=C(c2ccc(OCCCO)cc2)O[C@@H]1c1ccccc1 | 1.57 | -0.545 (inactive) | -1.07 (inactive) | 20.8 (active) | 3.29 | -0.915 (inactive) | -0.0352 | 0.104 | 0.439 | 0.0958 | 1.19 | 0.161 | 0.821 | -1.45 (inactive) | 0.647 | 0.497 | -0.19 | -0.202 | -0.147 | 1.29 |
| CC(CO)N1C(=O)[C@]2(C)C3C(=O)OCCC/C=C\[C@H]3OC23C=CCN(c2ccc(Cl)cc2)C(=O)[C@@H]13 (stereo not given in full) | -1.06 | 0.0276 (inactive) | -0.358 (inactive) | -0.14 (inactive) | -1.08 | 0.525 (inactive) | -0.152 | -0.554 | -0.162 | -0.165 | -0.714 | -0.0842 | 0.167 | -0.712 (inactive) | -0.39 | -0.558 | -0.558 | -0.798 | -0.0396 | -0.0439 |
